Values joined by “and” are separate entries in the source; they are usually repeats but may differ in a detail not shown here. Equal values may be shown once. Inconclusive results are not listed. A call without a number means that no potency is given here. Active and inactive are the calls of the source. The call rests on the fitted dose curve; in most records, active means well fitted curve in the direction sought with a large enough effect; inconclusive means small, poorly fitted or top-dose-only effect, or another doubt; inactive means no such curve, though single readings can be large; an effect the other way counts as inactive or inconclusive.
Legend:
[1] = qHTS of pediatric cancer cell lines to identify multiple opportunities for drug repurposing: Primary screen for SK-N-MC cells (AID 1347093); further: potency means the concentration at half of the fitted maximal effect
Method in brief: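 Metabolically active cells were quantified by ATP-dependent luminescence (CellTiter-Glo, 15 min at room temperature) following 48 h treatment. Cells had been plated at 500-1,000 per well and settled for 5 h beforehand.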

[2] = qHTS of pediatric cancer cell lines to identify multiple opportunities for drug repurposing: Primary screen for NB-EBc1 cells (AID 1347095); further: potency means the concentration at half of the fitted maximal effect
Method in brief: (§1)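 Luminescence from CellTiter-Glo served as readout of metabolically active cells after 48 h compound exposure. Titrations: MIPE 11-point, from 0.78 nM; NPC 8-point, from 0.59 nM (final). Concentration-response curves came straight from the primary screen.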

[3] = qHTS of pediatric cancer cell lines to identify multiple opportunities for drug repurposing: Primary screen for Saos-2 cells (AID 1347097); further: nearly all actives have a fitted effect of over 40% in size; further: potency means the concentration at half of the fitted maximal effect
Method in brief: as §1

[4] = qHTS of pediatric cancer cell lines to identify multiple opportunities for drug repurposing: Primary screen for SK-N-SH cells (AID 1347098); further: nearly all actives have a fitted effect of over 65% in size; further: potency means the concentration at half of the fitted maximal effect
Method in brief: (§2)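 Cells (500-1,000/well) rested 5 h, then received compounds for 48 h; metabolically active cells were measured by CellTiter-Glo luminescence. Final concentrations spanned up to 46 µM (MIPE, 11-point) or 0.59 nM-46 µM (NPC, 8-point) in primary screens, 11-point in follow-ups.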

[5] = qHTS of pediatric cancer cell lines to identify multiple opportunities for drug repurposing: Primary screen for NB1643 cells (AID 1347099); further: nearly all actives have a fitted effect of over 50% in size; further: potency means the concentration at half of the fitted maximal effect
Method in brief: as §1

[6] = qHTS of pediatric cancer cell lines to identify multiple opportunities for drug repurposing: Primary screen for LAN-5 cells (AID 1347100); further: potency means the concentration at half of the fitted maximal effect
Method in brief: as §2

[7] = qHTS of pediatric cancer cell lines to identify multiple opportunities for drug repurposing: Primary screen for OHS-50 cells (AID 1347103); further: nearly all actives have a fitted effect of over 40% in size; further: potency means the concentration at half of the fitted maximal effect
Method in brief: as §2

[8] = qHTS of pediatric cancer cell lines to identify multiple opportunities for drug repurposing: Primary screen for MG 63 (6-TG R) cells (AID 1347105); further: nearly all actives have a fitted effect of over 50% in size; further: potency means the concentration at half of the fitted maximal effect
Method in brief: as §1

[9] = qHTS of pediatric cancer cell lines to identify multiple opportunities for drug repurposing: Primary screen for control Hh wild type fibroblast cells (AID 1347106);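 further: series mostly up to about 46 µM; a drop in luminescence marks cytotoxicity and a rise apparent proliferation; nearly all actives have a fitted effect of over 55% in size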
Method in brief: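 Cells (500-1,000/well) in growth media were settled 5 h at 37 degrees C, then given compounds for 48 h. Viability was read as CellTiter-Glo luminescence. Primary runs used MIPE at 11 points (0.78 nM-46 µM) and NPC at 8 points (0.59 nM-46 µM); follow-ups used 11 points.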

[10] = qHTS of pediatric cancer cell lines to identify multiple opportunities for drug repurposing: Primary screen for BT-37 cells (AID 1347094); further: potency means the concentration at half of the fitted maximal effect
Method in brief: as §1

[11] = qHTS of pediatric cancer cell lines to identify multiple opportunities for drug repurposing: Primary screen for U-2 OS cells (AID 1347096); further: nearly all actives have a fitted effect of over 50% in size
Method in brief: as §2

[12] = qHTS of pediatric cancer cell lines to identify multiple opportunities for drug repurposing: Primary screen for Rh18 cells (AID 1347102); further: nearly all actives have a fitted effect of over 65% in size
Method in brief: as §2

[13] = qHTS of pediatric cancer cell lines to identify multiple opportunities for drug repurposing: Primary screen for RD cells (AID 1347104); further: nearly all actives have a fitted effect of over 55% in size; further: potency means the concentration at half of the fitted maximal effect
Method in brief: as §1

[14] = qHTS of pediatric cancer cell lines to identify multiple opportunities for drug repurposing: Primary screen for Rh30 cells (AID 1347107); further: series mostly up to about 46 µM; nearly all actives have a fitted effect of over 75% in size
Method in brief: as §2

[15] = qHTS of pediatric cancer cell lines to identify multiple opportunities for drug repurposing: Primary screen for BT-12 cells (AID 1347101); further: nearly all actives have a fitted effect of over 25% in size; further: potency means the concentration at half of the fitted maximal effect
Method in brief: as §2

[16] = qHTS of pediatric cancer cell lines to identify multiple opportunities for drug repurposing: Confirmatory screen for A673 cells (AID 1347110);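 further: potency means the concentration at half of the fitted maximal effect; cells exposed to compound for 48 h before the viability read; nearly all actives have a fitted effect of over 65% in size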
Method in brief: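 qHTS titration format: primary MIPE 0.78 nM-46 µM (11 pts), NPC 0.59 nM-46 µM; confirmation 11 pts. 48 h, CTG luminescence.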

[17] = qHTS of pediatric cancer cell lines to identify multiple opportunities for drug repurposing: Confirmatory screen for BT-12 cells (AID 1347112); further: nearly all actives have a fitted effect of over 55% in size
Method in brief: as §2

[18] = qHTS of pediatric cancer cell lines to identify multiple opportunities for drug repurposing: Primary screen for Rh41 cells (AID 1347108); further: nearly all actives have a fitted effect of over 70% in size; further: potency means the concentration at half of the fitted maximal effect
Method in brief: as §1

[19] = qHTS of pediatric cancer cell lines to identify multiple opportunities for drug repurposing: Confirmatory screen for NB1643 cells (AID 1347109); further: nearly all actives have a fitted effect of over 45% in size
Method in brief: as §2

[20] = qHTS of pediatric cancer cell lines to identify multiple opportunities for drug repurposing: Confirmatory screen for LAN-5 cells (AID 1347113); further: nearly all actives have a fitted effect of over 65% in size
Method in brief: as §2

| Compound | Potency [1] | Potency [2] | Potency [3] | Potency [4] | Potency [5] | Potency [6] | Potency [7] | Potency [8] | Potency [9] | Potency [10] | Potency [11] | Potency [12] | Potency [13] | Potency [14] | Potency [15] | Potency [16] | Potency [17] | Potency [18] | Potency [19] | Potency [20] |
| --- | --- | --- | --- | --- | --- | --- | --- | --- | --- | --- | --- | --- | --- | --- | --- | --- | --- | --- | --- | --- |
| CC[C@H](Nc1ncnc2nc[nH]c12)c1nc2cccc(F)c2c(=O)n1-c1ccccc1 | 0.935 µM (active) | 14.8 µM (active) | 9.35 µM (active) | 7.64 µM (active) | 16.6 µM (active) | 20.9 µM (active) | 6.85 µM (active) | 2.35 µM (active) | inactive |  |  |  |  |  |  |  |  |  |  |  |
| O=S(=O)(N=Cc1c(O)ccc2ccccc12)c1cccs1 | 9.35 µM (active) |  | 18.7 µM (active) | inactive |  | inactive |  | 2.35 µM (active) |  | inactive | inactive | inactive | inactive | inactive |  |  |  |  |  |  |
| Fc1ccc(Cl)cc1-c1nc(Nc2ccncc2)c2nccnc2n1 | inactive | inactive |  | inactive | inactive | inactive | inactive | inactive | inactive |  | inactive | inactive | inactive | inactive | inactive |  |  |  |  |  |
| CCn1c(-c2nonc2N)nc2c(C#CC(C)(C)O)ncc(OC[C@H]3CCCNC3)c21 | 0.469 µM (active) | 18.7 µM (active) |  |  | 18.7 µM (active) | 5.26 µM (active) |  |  | inactive |  | inactive | inactive | 23.5 µM (active) | inactive | inactive |  |  |  |  |  |
| Cn1cnc([N+](=O)[O-])c1Sc1ncnc2nc[nH]c12 | inactive |  | inactive |  | 12.1 µM (active) | 6.79 µM (active) and 5.26 µM (active) | 1.4 µM (active) and 3.47 µM (active) and 3.06 µM (active) | inactive | inactive | 994 nM (active) and 1.38 µM (active) and 1.53 µM (active) |  | inactive | inactive | inactive |  | 1.89 µM (active) | inactive |  |  |  |
| C[C@@H]1CN(Cc2ccc(F)cc2)[C@@H](C)CN1C(=O)c1cc2c(C(=O)C(=O)N(C)C)cn(C)c2cc1Cl | 0.0372 µM (active) |  |  |  | 2.64 µM (active) |  |  |  |  | inactive |  | inactive | 0.833 µM (active) |  |  |  |  |  |  |  |
| O=C(C1CC1)N1CC[C@@H](Cn2c(-c3ccc(-c4ccc5occc5c4)cc3)nc3cnccc32)C1 | 18.7 µM (active) | 13.2 µM (active) | inactive | inactive | inactive |  | inactive | inactive | inactive |  | inactive | inactive | inactive | inactive |  |  |  | inactive |  |  |
| O=NN(CCCl)C(=O)NCCCl | inactive |  | inactive | inactive | inactive | inactive | inactive | inactive | inactive | inactive | inactive | inactive | inactive | inactive | inactive | 16.5 µM (active) | inactive |  | inactive | inactive |
| CN(C)c1ccc(C2Nc3ccc4ccccc4c3C3=C2C(=O)CC(C)(C)C3)cc1Br (stereo not drawn) | 7.43 µM (active) | inactive |  | inactive | 20.9 µM (active) | inactive |  |  | inactive |  | inactive | inactive |  | inactive | inactive |  | inactive |  |  | inactive |
| COc1ccc2c3n(c(=NC(=O)c4cccnc4)nc2c1OC)CCN3 | 0.372 µM (active) | 18.7 µM (active) | 1.18 µM (active) | 0.961 µM (active) | 4.18 µM (active) | 14.8 µM (active) | 0.968 µM (active) | 2.35 µM (active) | inactive |  |  |  | 1.87 µM (active) | inactive | inactive |  |  |  |  |  |
| COc1c(Cl)cc2c([nH]c3cnccc32)c1NC(=O)c1cccnc1C | 1.32 µM (active) | inactive |  |  |  | inactive |  |  | inactive |  | inactive |  |  | inactive |  |  |  |  |  |  |
| O=C(O)[C@@H](c1ccc(OCc2ccc3ccccc3n2)cc1)C1CCCC1 | inactive |  | inactive | inactive |  | inactive |  | inactive | inactive | inactive | inactive | inactive | inactive | inactive | inactive |  |  |  |  |  |
| Clc1ccc(Nc2nnc(Cc3ccncc3)c3ccccc23)cc1 | 2.35 µM (active) | inactive | inactive | 21.7 µM (active) | inactive | inactive | 19.5 µM (active) |  | inactive |  | inactive |  | inactive | inactive |  |  |  |  |  |  |
| CN(C)C(=O)c1ccc(S(=O)(=O)c2ccc(NC(=O)[C@@](C)(O)C(F)(F)F)c(Cl)c2)cc1 | 16.6 µM (active) | inactive |  | inactive |  | inactive |  |  | inactive |  | inactive | inactive |  | inactive | 13.7 µM (active) |  |  |  |  |  |
| Cc1cccc(-c2[nH]c(C(C)(C)C)nc2-c2ccc3nccnc3c2)n1 | 10.5 µM (active) |  | 1.66 µM (active) |  | 16.6 µM (active) |  | 6.11 µM (active) | inactive | inactive | 19.3 µM (active) |  |  |  | inactive | 24.3 µM (active) |  |  | 2.96 µM (active) |  |  |
